The record followed here is PubChem BioAssay AID1347076 (National Center for Advancing Translational Sciences (NCATS), 2019).

Screen size: about 400,000 compounds; about 13,000 (3.2%) were called active. Where a call stands in place of a potency, no number is given. Roughly 18% stayed inconclusive and do not appear here. The call rests on the fitted dose curve; in most records, active means well fitted cell-killing curve with a large enough effect; inconclusive means small, poorly fitted or top-dose-only effect, or effect the other way; inactive means flat fitted curve, though single readings scatter. This excerpt belongs to a sample that is enriched for actives.
Potency means the concentration at half of the fitted maximal effect.

The experiment is described as follows: qHTS assay for MDR1-selective chemotherapeutics: Primary screen using the drug-selected MDR subline cells KB-V1. Further: nearly all actives have a fitted effect of over 60% in size. To be noted: KB-V1 MDR cells viability, CellTiter-Glo, 72 h; series mostly up to 46.1 µM. An outline of the steps: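 KB-V1 cells (P-gp-expressing MDR subline of KB-3-1) in phenol-red-free DMEM with 10% FBS were exposed to library compounds over a concentration series for 72 h at 37 degrees C. Viability read by CellTiter-Glo luminescence; concentration-effect curves fitted after normalization.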
As to `CCCCOC(=O)/C(C#N)=C/c1ccc(-c2cccc(C(F)(F)F)c2)o1`, the Potency result is “inactive”. In the case of `Cc1ccc(C(=O)NC(C)C(c2cccs2)N2CCOCC2)cc1C` (centres undefined) it was “inactive”. In the case of `COc1cc(C)c(CN2CCN(C(=O)CCC(=O)c3ccc(C)s3)CC2)cc1OC` it was “inactive”; in that of `O=C(Nc1ccc(Cl)cc1)Nc1ccc(C(=O)N2CCOCC2)cc1`, “inactive”; in that of `CCOc1ccc(CNC(=O)c2ccc3nc(CC)c(CC)nc3c2)cc1OC`, “inactive”. Turning to `CN(C)c1ccc(/C=C/C(=O)c2ccc(C(C)(C)C)cc2)cc1[N+](=O)[O-]`, the Potency is 18.4 µM (active). Under `C[C@@H]1CN([C@H](C)CO)C(=O)CCCn2cc(nn2)CO[C@H]1CN(C)S(C)(=O)=O` stands “inactive”; under `COc1ccc(-n2c(SC)nc3sc4c(c3c2=O)CCN(C(C)=O)C4)cc1`, “inactive”; under `O=C(CCCN1C(=O)c2cccc3cccc(c23)C1=O)N1CCN(Cc2ccc3c(c2)OCO3)CC1`, “inactive”.

As for `O=S(=O)(c1cccc(C(F)(F)F)c1)N1CCN(c2nc(-c3cccs3)nc3ccccc23)CC1`, the Potency entry is “inactive”. Regarding `O=C(Nc1ccccc1C(F)(F)F)c1nc(S(=O)(=O)Cc2ccccc2F)ncc1Cl`, the Potency entry was “inactive”. In the case of `CCOC(=O)c1c(NC(=O)c2cc(-c3ccc(Cl)cc3)on2)sc2c1CCCC2` it was “inactive”. Under `CC1CCCCN1Cc1c(O)ccc2c(=O)c(-c3cccc(Cl)c3)c(C(F)(F)F)oc12` (centres undefined) stands “inactive”. In the case of `Clc1ccc(-c2cccc3nccn23)cc1` it was “inactive”.

As for `COc1cc(OC)c(S(=O)(=O)Nc2ccccc2C(=O)O)cc1S(=O)(=O)Nc1ccccc1C(=O)O`, the Potency result is “inactive”.

In the case of `COc1ccc(CC(N)c2csc(NC(=O)NC(c3ccccc3)c3ccccc3)n2)cc1` (centres undefined), the Potency result is “inactive”. In the case of `O=c1c2ccccc2nc2n1C(CSCc1cccc(C(F)(F)F)c1)CS2` (centres undefined) it was 2.59 µM (active). Under `CC1CC(NC(=S)N(C)C)CC(C)(C)C1` (centres undefined) stands “inactive”; under `CSc1ccccc1C(=O)NCc1ccccc1`, “inactive”. Take `Oc1[nH]c2ccccc2c1N=Nc1c(F)c(F)c(F)c(F)c1F`: the Potency entry was “inactive”. Under `Cc1nnc(NC(=O)CSc2nccn2-c2cccc(C)c2C)s1` stands 9.2 µM (active); under `O=C(O)C1=C(C(=O)O)C2CCC1C2`, “inactive”. Under `COc1ccccc1NC(=O)C(CC(=O)O)Cc1cc(C)cc(C)c1` (centres undefined) stands “inactive”; under `Cc1cc(C)c2[nH]c(=O)c(CN(Cc3ccccc3)C(=S)NCCCN(C)C)cc2c1`, “inactive”.

For `CCc1ccccc1OCC(=O)Nc1nnc(C2CC2)s1`, the Potency result was “inactive”. Under `COc1ccc(Br)cc1CN1CCN(C(=O)c2cccc(OC)c2OC)CC1` stands “inactive”. In the case of `CCCC/C=C/c1cccc2nncn12` it was “inactive”; in that of `COc1ccc([C@H]2N[C@]3(CCCN(CC4CCCCC4)C3=O)[C@H]3C(=O)N(C)C(=O)[C@@H]23)cc1`, “inactive”; in that of `C=CCn1c(SCC(=O)c2ccc(Br)cc2)nnc1C(C)NC(=O)Cc1ccc(OC)cc1` (centres undefined), “inactive”. In the case of `COC(=O)C(Cc1c[nH]c2ccccc12)NC(=O)CCNC(=O)c1ccco1` (centres undefined) it was “inactive”.

In the case of `COc1ccc(NC(=O)CN2C(=O)NC(C)(c3ccccc3)C2=O)cn1` (centres undefined), the Potency result was “inactive”.

As for `O=C(OCc1cc(=O)n2nc(C3CC3)sc2n1)c1ccccc1Cl`, the Potency result was “inactive”. In the case of `CCCNC(=O)c1ccccc1NC(=O)CSCc1ccc(OC)cc1` it was “inactive”. `c1ccc(-c2nnc(SCc3nc4ccccc4[nH]3)o2)cc1`: the Potency was 20.6 µM (active).

As for `O=C(NCCOc1ccccc1)c1ccccc1F`, the Potency result was “inactive”. As to `Cc1cccc(N(CC(=O)N2CCCC2)S(C)(=O)=O)c1C`, the Potency result is “inactive”.

On to `CC(C)(C)OC(=O)N(Cc1ccccc1)Cc1ccc(OCc2cccc(NC(=O)c3ccccc3)c2)cc1`, for which the Potency entry was “inactive”. Under `CCCCC(=O)OC1=CN(Cc2ccccc2)S(=O)(=O)c2ccccc21` stands “inactive”; under `O=C(O)C1CCCCC1C(=O)Nc1ccc(Cl)cc1` (centres undefined), “inactive”; under `Cc1nn(-c2ccccc2)c(-n2cccc2)c1C(=O)O`, “inactive”. Under `COc1ccc(C(CNC(=O)c2ccc(OCc3cscn3)cc2)N2CCCC2)cc1` (centres undefined) stands “inactive”; under `COc1ccc(CCNC(=O)Nc2ccc3c(c2)c(=O)n(C)n3C)cc1OC`, “inactive”; under `CSc1ccc(CN2CCC2(C)C(=O)Nc2ccc(C)c(O)c2)cc1` (centres undefined), “inactive”. In the case of `O=C(COc1ccccc1F)NNC(=O)c1ccc(N2CCCCC2)c([N+](=O)[O-])c1` it was 16.4 µM (active); in that of `COc1cc(-c2noc(C3CCCN(S(=O)(=O)c4cccc(Cl)c4)C3)n2)cc(OC)c1OC` (centres undefined), “inactive”; in that of `Cc1ccc(C)c(NC(=S)NNC(=S)Nc2ccc(C(C)C)cc2)c1`, “inactive”.

For `CN1c2ccc(C=O)c3c(C=O)ccc(c23)N(C)C1(C)C`, the Potency was 18.4 µM (active). On to `Cn1c(=O)c2c(nc(CN3CCOCC3)n2Cc2ccccc2)n(C)c1=O`, for which the Potency result is “inactive”. In the case of `CSC1=NN(c2ccccc2)CN(c2ccccc2)N1C` it was “inactive”; in that of `CCCCNC(=O)CCNC(=O)c1ccc(C(C)(C)C)cc1`, 14.6 µM (active); in that of `COc1ccccc1N1CCN(C(=O)c2cc(=O)c3cc(C)ccc3o2)CC1`, “inactive”.

Turning to `CC12CCC(C(=O)N(NC(=O)c3ccccc3O)C1=O)C2(C)C` (centres undefined), the Potency is 3.26 µM (active). Consider `Cc1nccn1-c1ccc(NC(=O)[C@H]2O[C@@H](n3ccc(=O)[nH]c3=O)[C@H](O)[C@@H]2O)cc1`, for which the Potency entry is “inactive”.

In the case of `Cc1ccc(OCCCCN2CCCCC2)c(Br)c1`, the Potency was 16.4 µM (active). Consider `O=c1c(NCc2cccs2)nccn1-c1ccccc1`, for which the Potency entry is “inactive”. In the case of `CN1OC[C@@H]2CN(C(=O)C(C)(C)C)[C@H](c3ccc(-n4ccnc4)cc3)C[C@@H]21`, the Potency entry is “inactive”. In the case of `O=C(CSc1ccc(-c2ccc(F)cc2)nn1)Nc1ccc2c(c1)OCCO2` it was “inactive”. Turning to `COc1ccc(CCNC(=O)CSc2nc3[nH]ncc3c(=O)n2-c2cccc(C(F)(F)F)c2)cc1OC`, the Potency entry was “inactive”. Under `CSc1nc(-c2ccccc2)nc(C(Cl)Cl)n1` stands 11.6 µM (active). Under `CC(=O)Nc1ccc(C=CC(=O)c2ccc([N+](=O)[O-])cc2)cc1` stands “inactive”. In the case of `COCc1cccc(-c2csc(C(O)c3ccc(F)cc3)n2)c1` (centres undefined) it was “inactive”.

Take `COc1cccc(CNS(=O)(=O)c2ccc3c(c2)CC(C)N3C(C)=O)c1` (centres undefined): the Potency entry is “inactive”.

Regarding `CC(C)c1ccc(NC(=O)CN(C)S(=O)(=O)c2ccc3c(c2)c(=O)n(C)c(=O)n3C)cc1`, the Potency entry is “inactive”.

For the molecule `CC(C)(C)OC(=O)N(Cc1ccco1)S(=O)(=O)c1ccccc1Br`, the Potency entry is “inactive”.
